The source of these data is PubChem BioAssay (NCATS).

Inconclusive results are not listed.

The experiment in a line: qHTS Assay for Lipid Storage Modulators (AID 1519). The conditions noted are these: Drosophila S3 cells, BODIPY lipid droplet/cell ratio, laser cytometry; measured here: lipid channel max response; cells loaded with oleic acid. The method in brief:
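Cells seeded at 5,000 per well were treated with compounds over a concentration series and loaded with oleic acid (400 uM, as added). Lipid droplet fluorescence (488 nm excitation, 500-530 nm channel) was read by laser-scanning cytometry and normalized to 20 uM Triacsin C.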
In general terms: Quantitative high-throughput screening tests each substance at several concentrations.
For `CC(C)(O)[C@@H]1C2OC(=O)[C@@H]1[C@]1(O)C[C@H]3O[C@]34C(=O)O[C@H]2[C@]14C`, the max response was 5.39%.

In the case of `CC(C)OC(=O)Nc1cccc(Cl)c1`, the max response came out at 15.8%.

Consider `CNC(=O)Oc1cccc2c1OC(C)(C)O2`, for which the max response amounted to 22.8%.

Take `CC[C@@H]1CN2CC[C@@H]1C[C@H]2[C@H](O)c1ccnc2ccc(OC)cc12`: the max response was 1.41%.

In the case of `CC(=O)CC1CCCCN1` (stereo not drawn), the max response turned out to be 14.1%.

Consider `CC(C)c1cc2c(c(O)c1O)[C@]1(C(=O)O)CCCC(C)(C)C1CC2` (stereo partly drawn), for which the max response is -4.62%.

Turning to `COc1cc(C2c3cc4c(cc3C(O)C3COC(=O)C23)OCO4)cc(OC)c1O` (stereo not drawn), the max response was 6.73%.

As for `C/C=C(\C)C(=O)OC1CC(OC(C)=O)[C@@]2(C(=O)OC)COC3C2[C@@]12CO[C@](O)(C(=O)OC)C2[C@](C)(C12OC1(C)C1CC2OC2OC=C[C@]21O)C3O` (stereo partly drawn), the max response was -10.6%.

Regarding `COC(=O)COc1cc(Cl)c(Cl)cc1Cl`, the max response was 15.5%.

Take `O=c1cccc2n1CC1CC2CN2CCCCC12` (stereo not drawn): the max response was 1.59%.

As to `O=C1CCCC2[C@@H]3CCCN4CCC[C@@H](CN12)C34` (stereo partly drawn), the max response was 7.09%.

As for `CCCCSP(=O)(SCCCC)SCCCC`, the max response was found to be 52%.

As to `C[C@]12CCC3C(CC[C@H]4C[C@@H](O)CC[C@]34C)[C@@H]1CCC2=O` (stereo partly drawn), the max response is -8.16%.

`CCS(=O)CCSP(=O)(OC)OC` (stereo not drawn): the max response amounted to 3.47%.

On to `OCC1CCCN2CCCCC12` (stereo not drawn), for which the max response came to 1.94%.

Regarding `COP(N)(=O)SC` (stereo not drawn), the max response was found to be 6.43%.

Turning to `C[C@@]12CCC(=O)C[C@@H]1CC[C@@H]1[C@@H]2CC[C@]2(C)C(=O)CC[C@@H]12`, the max response was 10.6%.

For the molecule `O=C(CC[N+](=O)[O-])OCC1OC(O)C(OC(=O)CC[N+](=O)[O-])[C@@H](OC(=O)CC[N+](=O)[O-])C1OC(=O)CC[N+](=O)[O-]` (stereo partly drawn), the max response worked out at 17.5%.
